# Experiments:
# Assay in all cases: DAPPL (digital affinity profiling via proximity ligation, sequencing); 10 mM Tris-HCl pH 7.5, 50 mM NaCl, 1 mM DTT, 4% glycerol, room temperature, 30 min; GST-TFs on glutathione beads, 16-mer random dsDNA library, 0.1% formaldehyde crosslink after washing; high values mean tight binding
# Conditions in all cases: protein: recombinant; tags: N-terminal GST; dsDNA, one strand shown
# ELK1 = target: T1, ELK1 (Homo sapiens, UniProt P19419 1-428)
# T1 sequence: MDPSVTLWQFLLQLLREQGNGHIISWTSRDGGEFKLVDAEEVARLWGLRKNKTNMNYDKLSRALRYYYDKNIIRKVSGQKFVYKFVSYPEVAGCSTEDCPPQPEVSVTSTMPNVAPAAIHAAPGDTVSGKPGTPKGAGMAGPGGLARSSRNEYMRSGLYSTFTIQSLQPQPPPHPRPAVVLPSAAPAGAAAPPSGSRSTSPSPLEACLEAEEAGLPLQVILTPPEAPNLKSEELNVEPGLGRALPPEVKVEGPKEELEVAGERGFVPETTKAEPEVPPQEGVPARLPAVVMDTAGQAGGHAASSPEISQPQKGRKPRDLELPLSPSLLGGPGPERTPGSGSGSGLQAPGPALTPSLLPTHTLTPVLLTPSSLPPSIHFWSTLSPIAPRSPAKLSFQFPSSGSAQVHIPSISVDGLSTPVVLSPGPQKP
# In short: (§1)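 Binding signal is each hexamer's read frequency for a factor divided by its frequency in the tag-only sample. The factors were GST-fused human transcription factors from yeast, captured on glutathione beads, DNA-barcoded and pooled with that sample. Pools were incubated with 200 nmole of a random double-stranded 16-mer DNA library in Tris/NaCl/DTT/glycerol buffer at room temperature for 30 min, then washed, crosslinked with 0.1% formaldehyde, proximity-ligated with BsaI/T4 ligase (1 h, 37 °C), PCR-amplified and sequenced on an Illumina NextSeq500.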
# GABPA = target: T2, GABPA (Homo sapiens, UniProt Q06546 1-454)
# T2 sequence: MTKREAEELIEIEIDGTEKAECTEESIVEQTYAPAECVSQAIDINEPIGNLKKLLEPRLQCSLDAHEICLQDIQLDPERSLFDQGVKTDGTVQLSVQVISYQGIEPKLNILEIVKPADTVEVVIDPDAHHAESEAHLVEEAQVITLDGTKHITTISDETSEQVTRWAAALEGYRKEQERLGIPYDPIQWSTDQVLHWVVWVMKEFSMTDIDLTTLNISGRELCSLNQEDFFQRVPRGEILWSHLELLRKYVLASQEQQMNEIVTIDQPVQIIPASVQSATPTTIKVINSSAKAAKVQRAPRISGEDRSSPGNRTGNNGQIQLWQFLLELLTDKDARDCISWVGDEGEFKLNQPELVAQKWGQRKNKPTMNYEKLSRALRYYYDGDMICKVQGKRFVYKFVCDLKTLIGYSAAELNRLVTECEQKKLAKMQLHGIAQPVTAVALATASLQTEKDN
# In short: as §1
# ERG = target: T3, ERG (Homo sapiens, UniProt P11308 1-479)
# T3 sequence: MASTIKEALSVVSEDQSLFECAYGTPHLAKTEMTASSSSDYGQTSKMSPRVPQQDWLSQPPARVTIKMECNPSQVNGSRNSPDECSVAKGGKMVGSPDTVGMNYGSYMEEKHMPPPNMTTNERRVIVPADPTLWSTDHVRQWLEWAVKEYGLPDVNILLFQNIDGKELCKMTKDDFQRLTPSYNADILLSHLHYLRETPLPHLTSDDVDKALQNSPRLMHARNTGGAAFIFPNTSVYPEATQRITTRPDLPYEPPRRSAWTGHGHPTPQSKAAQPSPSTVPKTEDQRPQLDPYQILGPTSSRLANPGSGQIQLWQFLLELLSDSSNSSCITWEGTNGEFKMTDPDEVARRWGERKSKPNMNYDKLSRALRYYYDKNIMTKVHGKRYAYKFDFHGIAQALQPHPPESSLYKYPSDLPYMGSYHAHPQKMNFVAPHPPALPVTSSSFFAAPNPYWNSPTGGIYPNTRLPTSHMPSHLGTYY
# In short: as §1
# ELF1 = ELF1 (Homo sapiens, UniProt P32519 1-619)
# ELF1, sequence (P32519 whole entry): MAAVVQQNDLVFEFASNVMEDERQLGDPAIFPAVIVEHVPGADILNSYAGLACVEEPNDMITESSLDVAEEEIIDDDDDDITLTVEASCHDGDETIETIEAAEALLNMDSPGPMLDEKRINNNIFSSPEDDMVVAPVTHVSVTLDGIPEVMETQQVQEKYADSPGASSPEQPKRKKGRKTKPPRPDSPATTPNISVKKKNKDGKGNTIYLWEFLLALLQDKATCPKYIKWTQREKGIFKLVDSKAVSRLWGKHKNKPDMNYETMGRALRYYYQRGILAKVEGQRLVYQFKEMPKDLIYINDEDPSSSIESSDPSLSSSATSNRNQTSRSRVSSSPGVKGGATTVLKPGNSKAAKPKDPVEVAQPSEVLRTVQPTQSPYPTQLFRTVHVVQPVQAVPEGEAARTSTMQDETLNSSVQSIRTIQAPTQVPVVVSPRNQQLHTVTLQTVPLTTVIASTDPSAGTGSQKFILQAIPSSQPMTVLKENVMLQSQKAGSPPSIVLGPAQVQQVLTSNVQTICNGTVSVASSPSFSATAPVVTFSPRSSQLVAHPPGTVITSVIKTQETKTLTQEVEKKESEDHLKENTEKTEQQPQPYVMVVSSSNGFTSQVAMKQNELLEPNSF
# In short: as §1
# SPI1 = SPI1 (Homo sapiens, UniProt P17947 1-270)
# In short: as §1
# SPIB = SPIB (Homo sapiens, UniProt Q01892 1-262)
# SPIB, sequence (Q01892 whole entry): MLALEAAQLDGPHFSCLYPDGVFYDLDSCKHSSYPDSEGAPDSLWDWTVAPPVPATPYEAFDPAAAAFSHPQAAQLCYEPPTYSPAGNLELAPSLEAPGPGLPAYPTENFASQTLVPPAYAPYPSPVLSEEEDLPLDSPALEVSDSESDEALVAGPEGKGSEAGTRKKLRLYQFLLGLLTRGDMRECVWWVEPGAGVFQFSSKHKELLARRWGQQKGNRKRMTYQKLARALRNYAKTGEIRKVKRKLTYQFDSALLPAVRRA
# In short: as §1
# FEV = target: T4, FEV (Homo sapiens, UniProt Q99581 1-238)
# T4 sequence: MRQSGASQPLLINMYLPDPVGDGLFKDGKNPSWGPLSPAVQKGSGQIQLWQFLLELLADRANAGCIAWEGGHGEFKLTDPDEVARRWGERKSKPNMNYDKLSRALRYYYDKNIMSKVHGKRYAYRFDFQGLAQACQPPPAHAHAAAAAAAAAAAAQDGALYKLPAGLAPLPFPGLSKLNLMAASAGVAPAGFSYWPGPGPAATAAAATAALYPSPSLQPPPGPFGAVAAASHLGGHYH
# In short: as §1
# ETV5 = ETV5 (Homo sapiens, UniProt P41161 1-510)
# ETV5, sequence (P41161 whole entry): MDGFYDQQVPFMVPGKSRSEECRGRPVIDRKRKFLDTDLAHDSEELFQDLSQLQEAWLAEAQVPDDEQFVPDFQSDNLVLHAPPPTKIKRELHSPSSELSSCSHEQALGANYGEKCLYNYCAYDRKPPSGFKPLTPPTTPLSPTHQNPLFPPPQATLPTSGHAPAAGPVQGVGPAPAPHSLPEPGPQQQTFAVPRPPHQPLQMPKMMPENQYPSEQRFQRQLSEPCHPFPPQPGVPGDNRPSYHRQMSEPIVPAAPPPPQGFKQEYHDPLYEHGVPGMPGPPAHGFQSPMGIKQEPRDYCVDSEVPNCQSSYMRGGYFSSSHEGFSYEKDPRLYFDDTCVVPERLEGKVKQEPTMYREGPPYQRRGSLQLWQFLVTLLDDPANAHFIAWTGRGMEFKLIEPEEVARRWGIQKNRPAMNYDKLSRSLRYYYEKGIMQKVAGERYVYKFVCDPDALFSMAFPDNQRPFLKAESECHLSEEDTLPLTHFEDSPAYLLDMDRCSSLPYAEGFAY
# In short: as §1
# ELF4 = ELF4 (Homo sapiens, UniProt Q99607 1-663)
# ELF4, sequence (Q99607 whole entry): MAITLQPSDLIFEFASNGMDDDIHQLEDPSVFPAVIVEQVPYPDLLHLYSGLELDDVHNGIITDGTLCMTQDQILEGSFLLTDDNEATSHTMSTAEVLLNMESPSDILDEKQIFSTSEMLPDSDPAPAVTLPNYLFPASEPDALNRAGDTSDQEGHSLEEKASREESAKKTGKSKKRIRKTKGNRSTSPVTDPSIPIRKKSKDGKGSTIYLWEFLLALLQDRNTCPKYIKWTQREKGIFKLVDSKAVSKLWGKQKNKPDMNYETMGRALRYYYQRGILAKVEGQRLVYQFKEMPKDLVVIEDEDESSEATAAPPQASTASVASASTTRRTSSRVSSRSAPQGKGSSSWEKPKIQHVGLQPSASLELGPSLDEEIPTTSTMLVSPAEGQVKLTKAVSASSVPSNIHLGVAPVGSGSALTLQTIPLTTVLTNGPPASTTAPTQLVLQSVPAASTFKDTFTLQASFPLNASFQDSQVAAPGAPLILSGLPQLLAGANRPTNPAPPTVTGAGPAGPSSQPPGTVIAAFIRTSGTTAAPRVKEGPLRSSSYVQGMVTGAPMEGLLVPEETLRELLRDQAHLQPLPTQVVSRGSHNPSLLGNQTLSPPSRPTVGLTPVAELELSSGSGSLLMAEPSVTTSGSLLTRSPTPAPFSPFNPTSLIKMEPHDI
# In short: as §1
# ELF3 = target: T5, ELF3 (Homo sapiens, UniProt P78545 1-371)
# T5 sequence: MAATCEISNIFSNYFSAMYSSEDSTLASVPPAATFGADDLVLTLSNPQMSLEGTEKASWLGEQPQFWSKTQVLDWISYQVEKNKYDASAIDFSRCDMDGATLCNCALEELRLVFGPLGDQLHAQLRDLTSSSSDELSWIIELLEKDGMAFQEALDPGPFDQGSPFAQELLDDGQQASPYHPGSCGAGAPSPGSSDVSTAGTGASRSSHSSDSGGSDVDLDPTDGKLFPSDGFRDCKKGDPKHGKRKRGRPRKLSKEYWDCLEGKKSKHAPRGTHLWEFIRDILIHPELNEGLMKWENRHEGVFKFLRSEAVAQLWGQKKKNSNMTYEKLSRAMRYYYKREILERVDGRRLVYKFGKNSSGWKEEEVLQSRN
# In short: as §1
# ETV1 = ETV1 (Homo sapiens, UniProt P50549 1-477)
# ETV1, sequence (P50549 whole entry): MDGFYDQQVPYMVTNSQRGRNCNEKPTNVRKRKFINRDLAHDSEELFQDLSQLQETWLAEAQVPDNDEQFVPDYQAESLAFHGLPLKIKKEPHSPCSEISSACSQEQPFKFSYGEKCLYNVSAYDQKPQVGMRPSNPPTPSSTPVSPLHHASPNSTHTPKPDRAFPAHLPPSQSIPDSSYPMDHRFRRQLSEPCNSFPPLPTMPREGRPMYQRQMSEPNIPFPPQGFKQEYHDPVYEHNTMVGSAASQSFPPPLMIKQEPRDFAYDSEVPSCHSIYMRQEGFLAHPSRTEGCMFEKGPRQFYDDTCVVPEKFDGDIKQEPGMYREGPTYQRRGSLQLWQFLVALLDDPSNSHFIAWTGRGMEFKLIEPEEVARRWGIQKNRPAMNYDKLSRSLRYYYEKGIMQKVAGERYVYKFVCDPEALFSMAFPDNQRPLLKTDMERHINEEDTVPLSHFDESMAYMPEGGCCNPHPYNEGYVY
# In short: as §1
# ETV3L = target: T6, ETV3L (Homo sapiens, UniProt Q6ZN32 1-361)
# T6 sequence: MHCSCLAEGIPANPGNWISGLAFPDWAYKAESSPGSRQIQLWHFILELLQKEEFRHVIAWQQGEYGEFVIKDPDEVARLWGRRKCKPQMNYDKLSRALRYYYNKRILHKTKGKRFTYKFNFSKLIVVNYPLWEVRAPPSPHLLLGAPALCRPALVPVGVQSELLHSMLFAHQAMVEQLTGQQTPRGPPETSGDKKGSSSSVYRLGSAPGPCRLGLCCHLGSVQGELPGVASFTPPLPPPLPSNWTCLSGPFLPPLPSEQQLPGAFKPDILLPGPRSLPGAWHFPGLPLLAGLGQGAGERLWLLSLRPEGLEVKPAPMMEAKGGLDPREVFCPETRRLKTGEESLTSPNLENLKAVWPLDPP
# In short: as §1
# ETS2 = target: T7, ETS2 (Homo sapiens, UniProt P15036 1-469)
# T7 sequence: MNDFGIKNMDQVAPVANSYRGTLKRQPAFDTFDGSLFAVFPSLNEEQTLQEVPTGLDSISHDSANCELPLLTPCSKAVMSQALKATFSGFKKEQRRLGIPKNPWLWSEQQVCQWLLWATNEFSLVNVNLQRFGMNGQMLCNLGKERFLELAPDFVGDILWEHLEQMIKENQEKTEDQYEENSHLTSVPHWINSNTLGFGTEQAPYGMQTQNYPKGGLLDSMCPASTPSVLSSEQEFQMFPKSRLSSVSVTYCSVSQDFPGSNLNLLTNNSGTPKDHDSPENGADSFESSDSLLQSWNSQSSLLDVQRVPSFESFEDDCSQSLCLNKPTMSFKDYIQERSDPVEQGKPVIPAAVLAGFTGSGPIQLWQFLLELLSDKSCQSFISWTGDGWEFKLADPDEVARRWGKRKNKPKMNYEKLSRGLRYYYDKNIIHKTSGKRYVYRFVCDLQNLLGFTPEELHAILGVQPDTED
# In short: as §1
# SPDEF = target: T8, SPDEF (Homo sapiens, UniProt O95238 1-335)
# T8 sequence: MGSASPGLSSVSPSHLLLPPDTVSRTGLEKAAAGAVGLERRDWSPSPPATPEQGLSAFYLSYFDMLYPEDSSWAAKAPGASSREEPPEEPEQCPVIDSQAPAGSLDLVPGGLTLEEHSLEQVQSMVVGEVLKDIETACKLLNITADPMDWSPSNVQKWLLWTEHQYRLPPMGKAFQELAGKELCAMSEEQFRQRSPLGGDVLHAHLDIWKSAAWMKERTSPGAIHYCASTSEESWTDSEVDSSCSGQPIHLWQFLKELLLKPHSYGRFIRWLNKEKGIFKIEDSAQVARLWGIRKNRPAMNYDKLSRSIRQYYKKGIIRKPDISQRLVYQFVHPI
# In short: as §1
# ETV7 = target: T9, ETV7 (Homo sapiens, UniProt Q9Y603 1-341)
# T9 sequence: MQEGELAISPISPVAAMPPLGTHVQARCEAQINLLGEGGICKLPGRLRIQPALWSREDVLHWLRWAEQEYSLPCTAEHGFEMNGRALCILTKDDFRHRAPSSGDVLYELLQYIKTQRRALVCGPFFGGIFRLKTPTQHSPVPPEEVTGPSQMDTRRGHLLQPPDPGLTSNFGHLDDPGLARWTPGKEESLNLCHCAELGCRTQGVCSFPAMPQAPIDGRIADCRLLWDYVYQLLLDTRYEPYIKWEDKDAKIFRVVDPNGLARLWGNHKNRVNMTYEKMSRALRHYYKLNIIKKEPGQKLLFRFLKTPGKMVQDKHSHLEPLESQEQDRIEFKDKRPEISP
# In short: as §1
# ETV3 = target: T10, ETV3 (Homo sapiens, UniProt P41162-2 1-143)
# T10 sequence: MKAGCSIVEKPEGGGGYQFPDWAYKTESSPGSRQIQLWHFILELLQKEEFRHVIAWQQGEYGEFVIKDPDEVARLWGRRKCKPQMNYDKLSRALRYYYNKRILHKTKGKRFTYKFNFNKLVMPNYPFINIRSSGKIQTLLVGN
# In short: as §1
# ETV6 = ETV6 (Homo sapiens, UniProt P41212 1-452)
# ETV6, sequence (P41212 whole entry): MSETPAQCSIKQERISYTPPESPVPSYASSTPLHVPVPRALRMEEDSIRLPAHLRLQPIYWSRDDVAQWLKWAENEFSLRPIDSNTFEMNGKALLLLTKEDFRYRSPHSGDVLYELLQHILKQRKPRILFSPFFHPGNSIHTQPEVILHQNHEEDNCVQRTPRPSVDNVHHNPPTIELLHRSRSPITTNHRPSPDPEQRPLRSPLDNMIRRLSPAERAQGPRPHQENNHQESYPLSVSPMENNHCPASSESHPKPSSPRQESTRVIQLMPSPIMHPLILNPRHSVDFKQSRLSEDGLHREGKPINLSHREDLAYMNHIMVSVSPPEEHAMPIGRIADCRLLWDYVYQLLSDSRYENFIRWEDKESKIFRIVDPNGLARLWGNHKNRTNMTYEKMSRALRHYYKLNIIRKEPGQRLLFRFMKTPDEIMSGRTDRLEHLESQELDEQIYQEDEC
# In short: as §1
sequence,measurement,setting,value
GTTACC,binding signal,ELK1,"1.16 fold enrichment (6-mer frequency, TF over GST control)"
same,binding signal,GABPA,"1.05 fold enrichment (6-mer frequency, TF over GST control)"
same,binding signal,ERG,"1.04 fold enrichment (6-mer frequency, TF over GST control)"
same,binding signal,ELF1,"1.04 fold enrichment (6-mer frequency, TF over GST control)"
same,binding signal,SPI1,"1.12 fold enrichment (6-mer frequency, TF over GST control)"
same,binding signal,SPIB,"1.14 fold enrichment (6-mer frequency, TF over GST control)"
same,binding signal,FEV,"1.07 fold enrichment (6-mer frequency, TF over GST control)"
same,binding signal,ETV5,"1.06 fold enrichment (6-mer frequency, TF over GST control)"
same,binding signal,ELF4,"1.07 fold enrichment (6-mer frequency, TF over GST control)"
same,binding signal,ELF3,"1.06 fold enrichment (6-mer frequency, TF over GST control)"
same,binding signal,ETV1,"1.08 fold enrichment (6-mer frequency, TF over GST control)"
same,binding signal,ETV3L,"1.04 fold enrichment (6-mer frequency, TF over GST control)"
same,binding signal,ETS2,"1.09 fold enrichment (6-mer frequency, TF over GST control)"
same,binding signal,SPDEF,"1.03 fold enrichment (6-mer frequency, TF over GST control)"
same,binding signal,ETV7,"1.02 fold enrichment (6-mer frequency, TF over GST control)"
same,binding signal,ETV3,"1.03 fold enrichment (6-mer frequency, TF over GST control)"
same,binding signal,ETV6,"1.03 fold enrichment (6-mer frequency, TF over GST control)"
